Compounds with a hit are over-represented: about 18% of the library has one in this group of screens.
RORgamma inh = qHTS for inhibitors of ROR gamma transcriptional activity. Drosophila S2 Gal4-RORgamma UAS-luciferase reporter, 20 h. Nuclear receptor ROR-gamma (Mus musculus), P51450. Potency, µM (top dose mostly 53.6 µM), for the others: top-dose activity change, negative = inhibition, hits mostly inhibitors. actives 5.4% (n = 310,000); also: potency is read from the fitted curve at half-maximal effect; nearly all actives have a fitted effect of over 60% in size
Target sequence (P51450 whole entry, looked up, the tested form may be a part): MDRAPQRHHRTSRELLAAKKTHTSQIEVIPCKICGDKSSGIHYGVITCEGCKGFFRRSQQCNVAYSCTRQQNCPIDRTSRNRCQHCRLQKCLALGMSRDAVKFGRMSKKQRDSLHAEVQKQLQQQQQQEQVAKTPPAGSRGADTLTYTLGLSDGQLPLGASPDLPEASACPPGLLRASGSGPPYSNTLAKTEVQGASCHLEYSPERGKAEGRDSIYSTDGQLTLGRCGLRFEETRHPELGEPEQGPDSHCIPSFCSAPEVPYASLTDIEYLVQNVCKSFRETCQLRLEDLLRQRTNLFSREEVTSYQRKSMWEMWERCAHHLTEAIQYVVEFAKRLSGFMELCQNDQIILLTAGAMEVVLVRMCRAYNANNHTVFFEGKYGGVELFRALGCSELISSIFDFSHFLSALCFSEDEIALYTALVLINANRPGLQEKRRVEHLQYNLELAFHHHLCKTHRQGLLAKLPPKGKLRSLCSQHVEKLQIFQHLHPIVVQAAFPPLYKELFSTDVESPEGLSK
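Compounds are pin-transferred onto Drosophila Schneider cells expressing a copper-inducible Gal4–ROR gamma transactivation domain fusion. After 1 hr, copper sulfate is added to 700 uM final; luciferase is read 20 hr later.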
TDP1 cell noCPT = qHTS for Inhibitors of human tyrosyl-DNA phosphodiesterase 1 (TDP1): qHTS in cells in absence of CPT. DT40 Tdp1-/- hTDP1 cells, no CPT, ATP luminescence, 48 h. Potency, µM (titrated, usually from 46.2 µM), for the others: at the highest dose activity change, negative = growth inhibition, most hits filed as inhibitors. actives 15% (n = 420,000). AID 686978, 2013; also: potency is read from the fitted curve at half-maximal effect; nearly all actives have a fitted effect of over 55% in size
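Compound effects on proliferation are scored in DT40 Tdp1-/-;hTDP1 cells in the absence of CPT. ATP levels (CellTiter-Glo luminescence) are recorded after a ≥48 hr, 37 °C incubation.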
IL1B secr inh = qHTS for Inhibitors of Inflammasome Signaling: IL-1-beta AlphaLISA Primary Screen. activity change, % at 57.5 µM. AID 743279, 2014. THP-1 LPS/ATP IL-1B secretion, AlphaLISA, 16 h; hits give low values. actives 4.7% (n = 360,000); in the data active = activity change below about -50%; inconclusive = mostly about -30% to -49%
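Secreted IL-1B measured by AlphaLISA bead assay after 16 h compound exposure of THP-1 cells; compounds (final up to 57.5 uM) added 1 h before LPS (250 ng/mL) and ATP (1.25 mM) stimulation; lower signal means less secretion.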
LDHA block = qHTS assay for inhibitors of human lactate dehydrogenase; L-lactate dehydrogenase A chain (Homo sapiens), P00338; purified LDHA, NADH/diaphorase-resazurin fluorescence; hits give low values; activity change, % (values are at about 110 or 230 µM); actives 0.15% (n = 480,000); AID 1347041, 2019; in the data active = activity change below about -30%; inconclusive = mostly about -25% to -30%;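 also: plate controls were DMSO wells for no effect and wells without enzyme for full effect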
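Enzyme activity of human lactate dehydrogenase 5 (2 nM; 0.06 mM NADH, 0.2 mM pyruvate, 5 min, RT) is measured via a resazurin/diaphorase fluorescence readout of residual NADH.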
DT40 TDP1 CPT = qHTS for Inhibitors of human tyrosyl-DNA phosphodiesterase 1 (TDP1): qHTS in cells in presence of CPT; Potency, µM (highest dose often 46.2 µM), for the others: top-dose activity change, negative = growth inhibition, most hits filed as inhibitors; chicken DT40 Tdp1-/-;hTDP1 cells + 20 nM CPT, ATP luminescence, 48 h; actives 12% (n = 420,000); also: potency is read from the fitted curve at half-maximal effect; nearly all actives have a fitted effect of over 55% in size
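Cell growth measured by CellTiter-Glo luminescence after a minimum 48 h, 37 C compound exposure with 20 nM CPT in Tdp1-knockout DT40 cells stably expressing hTDP1, seeded 400/well; qHTS titration format.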
Gal4-VP16 FLuc = VP16 counterscreen qHTS for inhibitors of ROR gamma transcriptional activity; Drosophila S2 Gal4-VP16 UAS-luciferase, luminescence, 20 h; actives 3.5% (n = 310,000); Potency, µM (titrated, usually from 53.6 µM), inactives show top-dose activity, negative = inhibition, hits mostly inhibitors;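 also: Gal4-VP16 expression switched on by copper sulfate through the metallothionein promoter; potency is read from the fitted curve at half-maximal effect; nearly all actives have a fitted effect of over 50% in size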
Active calls of the source: *; ? = inconclusive; / = no result given; ! = not confirmed by another sample; [ ] = dose if it differs, or a comment. Unless noted, calls follow the shape of the dose curve; as a rule, active = well fitted curve in the direction sought with a large enough effect; inconclusive = small, poorly fitted or top-dose-only effect, or another doubt; inactive = no such curve, though single readings can be large; an effect the other way counts as inactive or inconclusive. Unless noted, % is scaled to controls: 0 for no effect and ±100 for the full control effect.

SMILES | RORgamma inh | TDP1 cell noCPT | IL1B secr inh | LDHA block | DT40 TDP1 CPT | Gal4-VP16 FLuc
O=C(CCc1c[nH]c2ccccc12)NCC#Cc1cccc(C(F)(F)F)c1 | / | / | / | 11 | / | /
Oc1ccc(/C=C/c2ccc3ccccc3n2)cc1 | 7.9µM* | 21µM* | -16 | -2 | 23µM* | 11µM*
CCn1nc(-c2ccccc2)c(-c2ccccc2)c(C(=O)Nc2ccccc2C(N)=O)c1=O | / | ? | / | 0 | ? | /
Cc1cc(C)n2c(NC3CCCCC3)c(-c3cccnc3)nc2n1 | / | 16µM* | -6 | 1 | ? | /
Cc1ccc(NC(=O)/C(C#N)=C/c2cccs2)c(C)c1 | -32% | -9% | -11 | -2 | -3% | -1%[0.365 µM]
CCCCCCCCCOc1ccc(C#N)c(O)c1 | / | / | / | 1 | / | /
O=C(Nc1ccc2c(c1)CCCN2C(=O)c1ccccc1)c1ccccc1 | ? | 15µM* | -30 | 0 | ? | 14%
Cc1ccc(Nc2c(-c3ccc(C)o3)nc3cccc(C)n23)cc1 | / | 11µM* | / | 8 | 11µM* | /
CC(=O)Nc1cccc(/C(C)=N/NC(N)=S)c1 | ? | -2% | 33 | -2 | 11% | 11%
C=CCOc1ccc2ccccc2c1CNn1cn[nH]c1=S | -23%[1.91 µM] | 2% | -10 | 1 | -2% | ?
NCCN1CCN(CC(=O)N2c3ccccc3C(=O)Nc3cccnc32)CC1 | / | / | / | 0 | / | /
CCOc1ccc(C(C)=O)cc1N1C(=O)C2C3C=CC(O3)C2C1=O (stereo unspecified) | 6.3µM* | 5.2µM* | -10 | -14 | 6.5µM* | 6.3µM*
OC[C@@H]1CN(Cc2ccc(-c3ccccc3)cc2)C[C@H](n2cnc3c(NCc4ccc(F)cc4)ncnc32)O1 | / | 3.7µM* | -7 | -3 | 4.1µM* | /
COc1ccc(S(=O)(=O)N(CCO)c2ccccc2CN(C)C/C=C/c2ccc(Cl)cc2)cc1 | / | 15µM* | / | / | 12µM* | /
CC(=O)Nc1ccc(CNc2nc(NCc3cccs3)nc3ccsc23)cc1 | / | -26% | 33 | 3 | -9% | /
COc1ccc(C(=O)NCC2OCCc3ccccc32)cc1OC (stereo unspecified) | -1% | 0% | ? | -9 | -5% | -14%
CC(C)CCNC(=O)c1ccc2c(c1)N(Cc1ccccc1F)C(=O)c1ccccc1S2=O (stereo unspecified) | / | 21µM* | / | -4 | ? | /
O=Cc1cccn1-c1ccc(Br)cc1Br | / | / | / | -20 | / | /
O=C(c1ccc2c3c(cccc13)CC2)C1CCCN(Cc2ccc(OCCO)cc2)C1 (stereo unspecified) | -22% | ? | -13 | -1 | ? | -3%
Cc1ccc(NS(=O)(=O)c2c(C)[nH]c(=O)[nH]c2=O)c(C)c1 | -2% | 2% | 2 | -2 | 0% | -16%
CCCCCn1nc(C(=O)NCc2ccco2)c2ccccc2c1=O | / | / | / | 1 | / | /
Cc1ccc(S(=O)(=O)N2CCN(C(=O)c3c(C)nn(-c4ccccc4)c3Cl)CC2)cc1 | 64% | ? | -54* | -14 | ? | -10%
CSc1ncc(Cl)c(C(=O)Nc2ccccc2C)n1 | 4% | -4% | 32 | -6 | 0% | 5%
O=C(Nc1ccc(Br)cc1F)c1cc(S(=O)(=O)NCc2ccc(F)cc2)ccc1F | / | ? | / | -18 | -11% | /
COc1ccccc1/C=N/NC(=O)CC(=O)NCc1ccccc1 | 1% | -11% | -51* | -1 | -1% | -7%
Cc1cc(C)cc(-c2nc(-c3ccncc3)no2)c1 | ? | ? | 1 | -3 | ? | 0%
COCCn1ccc2c(OCC(=O)Nc3cccc(C(F)(F)F)c3)cccc2c1=O | / | 23µM* | / | -1 | ? | /

Screening data deposited in PubChem BioAssay by National Center for Advancing Translational Sciences (NCATS).
